# Results: the supplement of paper PMC8728848
# The sample as a whole holds a higher share of the strongest signals than the screen did.
# B1: HPA (Helix pomatia), Q2F1K8 (protein)
# chain: MQAFYSGLLLLCVVAFAAAQRVQSGKIDCGNDAGWAKVPSDDPGRDNTRELAKNITFASPYCRPPVVLLSITQLDVEQSQNLRVIARLYSVSPTGFKASCYTWHNTKVYSMSISWISIENY
# Columns and labels:
# Assay in all cases: glycan array binding signal (z-score within array); higher = stronger binding
# Conditions in all cases: glycan notation: IUPAC condensed, linker removed
# [1] = target: Gal(b1-4)GlcNAc(b1-3)Gal(b1-4)GlcNAc(b1-6)[Gal(b1-3)]GalNAc
# Outline: (§1)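 Columns mapping to the same glycan were averaged after glycan names were converted to IUPAC-condensed notation. The data come from 3228 arrays in the Consortium for Functional Glycomics database, limited to those with an available protein sequence. Binding is reported as a within-array Z-score averaged across arrays of one protein sequence and across linkers.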
# [2] = target: Gal(b1-4)GlcNAc(b1-3)[Gal(b1-4)GlcNAc(b1-6)]GalNAc
# Outline: as §1
# [3] = target: Gal(b1-4)GlcNAc(b1-6)[Gal(b1-3)]GalNAc
# Outline: as §1
# [4] = target: Gal6S(b1-3)GlcNAc6S
# Outline: as §1
# [5] = target: GalNAc(a1-3)Gal
# Outline: as §1
# [6] = target: GalNAc(a1-3)GalNAc
# Outline: as §1
# [7] = target: GalNAc(a1-3)GalNAc(a1-3)Gal(a1-4)Gal(b1-4)GlcNAc
# Outline: as §1
# [8] = target: GalNAc(a1-3)GalNAc(b1-3)Gal(a1-4)Gal(b1-4)Glc
# Outline: as §1
# [9] = target: GalNAc(b1-3)GalNAc
# Outline: as §1
# [10] = target: GlcA3S(b1-3)Gal(b1-4)GlcNAc(b1-3)Gal(b1-4)Glc
# Outline: as §1
# [11] = target: GlcNAc(b1-2)Man(a1-3)[GlcNAc(b1-4)][GlcNAc(b1-2)Man(a1-6)]Man(b1-4)GlcNAc(b1-4)[Fuc(a1-6)]GlcNAc
# Outline: as §1
# [12] = target: GlcNAc(b1-4)GlcNAc(b1-4)GlcNAc(b1-4)GlcNAc(b1-4)GlcNAc
# Outline: as §1
# [13] = target: GlcNAc(b1-6)Gal(b1-4)GlcNAc
# Outline: as §1
# [14] = target: GlcNAc3Prop(b1-4)GlcNAc
# Outline: as §1
# [15] = target: Kdn(a2-6)Gal(b1-4)GlcNAc
# Outline: as §1
# [16] = target: Man(a1-2)Man(a1-3)[Man(a1-2)Man(a1-6)]Man
# Outline: as §1
# [17] = target: Neu5Ac(a2-3)Gal(b1-3)GalNAc6S
# Outline: as §1
# [18] = target: Neu5Ac(a2-3)Gal(b1-3)GlcNAc(b1-2)Man(a1-3)[Neu5Ac(a2-3)Gal(b1-3)GlcNAc(b1-2)Man(a1-6)]Man(b1-4)GlcNAc(b1-4)GlcNAc
# Outline: as §1
# [19] = target: Neu5Ac(a2-3)Gal(b1-3)GlcNAc6S
# Outline: as §1
# [20] = target: Neu5Ac(a2-3)Gal(b1-3)[Fuc(a1-4)]GlcNAc(b1-3)Gal(b1-4)[Fuc(a1-3)]GlcNAc
# Outline: as §1
# [21] = target: Neu5Ac(a2-3)Gal(b1-4)GlcNAc(b1-2)Man
# Outline: as §1
# [22] = target: Neu5Ac(a2-3)Gal(b1-4)GlcNAc(b1-2)[Neu5Ac(a2-3)Gal(b1-4)GlcNAc(b1-6)]Man(a1-6)[Neu5Ac(a2-3)Gal(b1-4)GlcNAc(b1-2)Man(a1-3)][GlcNAc(b1-4)]Man(b1-4)GlcNAc(b1-4)GlcNAc
# Outline: as §1
# [23] = target: Neu5Ac(a2-3)Gal(b1-4)[Fuc(a1-3)]GlcNAc(b1-3)Gal(b1-4)GlcNAc
# Outline: as §1
# [24] = target: Neu5Ac(a2-3)Gal6S(b1-4)GlcNAc
# Outline: as §1
# [25] = target: Neu5Ac(a2-3)[Neu5Ac(a2-6)]GalNAc
# Outline: as §1
# [26] = target: Neu5Ac(a2-6)Gal(b1-4)GlcNAc(b1-3)Gal(b1-4)GlcNAc(b1-2)Man(a1-3)[Neu5Ac(a2-6)Gal(b1-4)GlcNAc(b1-3)Gal(b1-4)GlcNAc(b1-2)Man(a1-6)]GalNAc
# Outline: as §1
# [27] = target: Neu5Ac(a2-6)GalNAc(b1-4)GlcNAc6S
# Outline: as §1
# [28] = target: Neu5Ac(a2-6)GlcNAc(b1-4)GlcNAc
# Outline: as §1
# [29] = target: Neu5Ac(a2-8)Neu5Ac(a2-3)Gal(b1-4)GlcNAc
# Outline: as §1
binder,measurement,setting,value
B1,glycan array binding signal (z-score),[1],0.365
same,glycan array binding signal (z-score),[2],-0.304
same,glycan array binding signal (z-score),[3],-0.255
same,glycan array binding signal (z-score),[4],-0.301
same,glycan array binding signal (z-score),[5],2.85
same,glycan array binding signal (z-score),[6],3.28
same,glycan array binding signal (z-score),[7],3.71
same,glycan array binding signal (z-score),[8],7.34
same,glycan array binding signal (z-score),[9],0.839
same,glycan array binding signal (z-score),[10],-0.351
same,glycan array binding signal (z-score),[11],-0.214
same,glycan array binding signal (z-score),[12],-0.314
same,glycan array binding signal (z-score),[13],-0.35
same,glycan array binding signal (z-score),[14],-0.979
same,glycan array binding signal (z-score),[15],-0.242
same,glycan array binding signal (z-score),[16],-0.231
same,glycan array binding signal (z-score),[17],-0.272
same,glycan array binding signal (z-score),[18],-0.195
same,glycan array binding signal (z-score),[19],-0.281
same,glycan array binding signal (z-score),[20],-0.105
same,glycan array binding signal (z-score),[21],-0.116
same,glycan array binding signal (z-score),[22],-0.361
same,glycan array binding signal (z-score),[23],0.04
same,glycan array binding signal (z-score),[24],-0.242
same,glycan array binding signal (z-score),[25],-0.294
same,glycan array binding signal (z-score),[26],0.201
same,glycan array binding signal (z-score),[27],-0.275
same,glycan array binding signal (z-score),[28],-0.359
same,glycan array binding signal (z-score),[29],-0.323
